# Counter-ions that a name gives are not always drawn. ± gives the standard deviation of the averaged measurements. Over roughly 1,900 compounds, “normalised cell viability (NPI; 0 = phenylarsine oxide control, 1 = DMSO control)” has its median near 1; the lowest 2% begin near 0.039. The sample holds the lowest values, similar compounds and a random draw of the others, so the mix is not that of the screen.
# System: NCI-H1944
# Test: normalised cell viability (NPI; 0 = phenylarsine oxide control, 1 = DMSO control) (fraction of DMSO control); NCI-H1944 is a non-small cell lung cancer line; higher = more viable cells (less compound toxicity)
# Conditions: 6 days
# [1] = glucocorticoid arm: hydrocortisone 2.75 uM co-treatment, compound 1 µM
# [2] = glucocorticoid arm: hydrocortisone 2.75 uM co-treatment, compound 5 µM
# [3] = glucocorticoid arm: hydrocortisone 2.75 uM pre-treated 2 days and continued, compound 1 µM
# [4] = glucocorticoid arm: hydrocortisone 2.75 uM pre-treated 2 days and continued, compound 5 µM
# [5] = glucocorticoid arm: vehicle, compound 1 µM
# [6] = glucocorticoid arm: vehicle, compound 5 µM
# 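Note: CTB read-out in 384-well plates, triplicate wells, NPI normalised per plate against 1 µM phenylarsine oxide (0) and 0.1% DMSO (1) controls.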
SMILES,normalised cell viability [1],normalised cell viability [2],normalised cell viability [3],normalised cell viability [4],normalised cell viability [5],normalised cell viability [6]
Cc1ncc(-c2ccnc(Nc3ccc(S(C)(=O)=O)cc3)n2)n1C(C)C,0.584 ± 0.057,0.062 ± 0.0037,0.705 ± 0.061,0.319 ± 0.083,0.191 ± 0.045,0.0177 ± 0.0014
"C[C@H](O)[C@H](O)[C@H]1CNc2nc(N)[nH]c(=O)c2N1 [(6R)-5,6,7,8-Tetrahydro-L-biopterin dihydrochloride]",1.02 ± 0.011,1.01 ± 0.026,0.923 ± 0.18,1.001 ± 0.009,1.02 ± 0.01,1.02
CC(C)C[C@@H]1NC(=O)[C@@H](C(C)C)NC(=O)[C@@H]2CCCN2C(=O)[C@@H](CC(=O)O)NC(=O)[C@@H](Cc2c[nH]c3ccccc23)NC1=O,1.01 ± 0.014,1 ± 0.018,1.02 ± 0.025,1.003 ± 0.0061,0.9943 ± 0.005,1.013 ± 0.0058
Cc1[nH]c(=O)c(C#N)cc1-c1ccncc1 [Milrinone],0.996 ± 0.013,1.001 ± 0.0083,0.998 ± 0.0035,1.05 ± 0.081,0.9903 ± 0.009,0.993 ± 0.015
CCCCN(Cc1ccc(C(=O)NO)cc1)C(=O)Nc1ccccc1 [Nexturastat A],0.949 ± 0.017,0.9863 ± 0.0097,0.97 ± 0.02,0.963 ± 0.027,1.001 ± 0.009,0.967 ± 0.014
C/C(=C\c1csc(C)n1)[C@@H]1C[C@@H]2O[C@]2(C)CCC[C@H](C)[C@H](O)[C@@H](C)C(=O)C(C)(C)[C@@H](O)CC(=O)N1 [Ixabepilone],0.132 ± 0.012,0.146 ± 0.018,0.484 ± 0.023,0.477 ± 0.05,0.0322 ± 0.0044,0.032 ± 0.004
CC#CCOC(=O)c1c(C)nc2sc3c(c2c1N)CCC(O)C3 (stereo not drawn),1.02 ± 0.021,1 ± 0.019,1.03 ± 0.038,1.03 ± 0.017,1.013 ± 0.0058,1.013 ± 0.0058
CCCCCCCCCCCCCCCCCCOCC(COP(=O)([O-])OCC[N+](C)(C)C)OC (stereo not drawn),1.006 ± 0.0063,0.993 ± 0.015,0.9897 ± 0.0011,0.989 ± 0.028,0.9853 ± 0.0049,0.9957 ± 0.0059
CNc1ncnc2c1ncn2[C@H]1C[C@H](OP(=O)(O)O)[C@@H](COP(=O)(O)O)O1,0.991 ± 0.0056,0.987 ± 0.029,1 ± 0.016,0.981 ± 0.027,0.996 ± 0.0061,0.9943 ± 0.0047
CC(=O)NCC(=O)N1[C@@H]2CC[C@H]1c1ccc(Nc3ncc(C(F)(F)F)c(NC4CCC4)n3)cc12,0.712 ± 0.0091,0.552 ± 0.019,0.83 ± 0.0095,0.717 ± 0.01,0.301 ± 0.018,0.201 ± 0.017
CCCCCC[C@@H]([C@@H](C)O)n1cnc2c(N)ncnc21 [erythro-9-(2-Hydroxy-3-nonyl)adenine hydrochloride],0.999 ± 0.001,0.992 ± 0.024,0.987 ± 0.012,0.997 ± 0.023,0.973 ± 0.0053,0.9777 ± 0.0055
CCC(=O)Nc1cccc(Oc2nc(Nc3ccc(N4CCN(C)CC4)cc3OC)ncc2Cl)c1,1.07 ± 0.017,1.11 ± 0.01,1.057 ± 0.0058,1.07 ± 0.035,1 ± 0.011,1.01 ± 0.01
CCCCCCCCCCCCCCCCCC(=O)OC(CC(=O)O)C[N+](C)(C)C (racemic) [DL-Stearoylcarnitine chloride],0.9967 ± 0.0042,0.906 ± 0.03,1.01 ± 0.019,0.993 ± 0.0017,1.013 ± 0.0058,0.99967 ± 0.00058
"COC1=C(OC)C(=O)c2ccccc2C1=O [2,3-Dimethoxy-1,4-naphthoquinone]",0.994 ± 0.01,0.905 ± 0.047,0.994 ± 0.0066,0.956 ± 0.01,0.997 ± 0.0027,0.8913 ± 0.0032
CC(C)c1ccccc1Cc1cc(C(=O)Nc2ccc(S(=O)(=O)c3ccccc3C(C)(C)C)cc2)c(O)c(O)c1O,0.9933 ± 0.0099,0.826 ± 0.049,0.998 ± 0.014,0.961 ± 0.018,1.007 ± 0.0058,0.813 ± 0.033
CN1CCc2c(cc(O)c(O)c2Cl)C(c2cccc(Cl)c2)C1 (stereo not drawn),1.006 ± 0.0063,1.03 ± 0.03,1.01 ± 0.039,1.017 ± 0.0058,1,1.013 ± 0.0058
O=C1NC(=O)/C(=C/c2ccc3nccc(-c4ccncc4)c3c2)S1,0.697 ± 0.026,0.836 ± 0.011,0.73 ± 0.039,0.848 ± 0.026,0.886 ± 0.023,0.932 ± 0.027
"CN(C)CCC(c1ccc(Cl)cc1)c1ccccn1 (single isomer, unassigned; (+)) [(+)-Chlorpheniramine maleate]",0.9827 ± 0.0045,0.997 ± 0.012,0.979 ± 0.004,1.005 ± 0.0071,0.968 ± 0.011,0.978 ± 0.003
CC(C)[C@H](C(=O)Nc1ccc(C(=O)NO)cc1)c1ccccc1,0.752 ± 0.021,0.00258 ± 0.00047,0.897 ± 0.021,0.00754 ± 0.0016,0.172 ± 0.0081,0.00052 ± 0.00049
CNC(=O)c1nn(C)c2c1C(C)(C)Cc1cnc(Nc3ccc(N4CCN(C)CC4)cc3)nc1-2,0.485 ± 0.019,0.306 ± 0.002,0.549 ± 0.019,0.424 ± 0.013,0.282 ± 0.0098,0.126 ± 0.0072
O=C1NCCc2[nH]c(-c3ccncc3)cc21,1.02 ± 0.015,0.0894 ± 0.0076,0.9933 ± 0.0072,0.145 ± 0.006,0.916 ± 0.016,0.0151 ± 0.0021
CCCCC1(C2CCCC2)Cc2cc(OCC(=O)O)c(Cl)c(Cl)c2C1=O (stereo in doubt) [R(+)-Butylindazone],0.9903 ± 0.0064,0.958 ± 0.011,0.988 ± 0.01,0.965 ± 0.028,0.983 ± 0.006,0.9887 ± 0.004
N#CC(=C(/N)Sc1ccccc1N)/C(C#N)=C(\N)Sc1ccccc1N,1.02 ± 0.011,1.08 ± 0.025,0.976 ± 0.016,1.01 ± 0.027,1.023 ± 0.0058,1.02 ± 0.015

# Source: the supplement of paper PMC8285479
